Results from PubChem BioAssay (NCATS).
Inconclusive results are not listed. Active and inactive are the calls of the source. Calls follow the shape of the dose curve; as a rule, active = well fitted curve in the direction sought with a large enough effect; inconclusive = small, poorly fitted or top-dose-only effect, or another doubt; inactive = no such curve, though single readings can be large; an effect the other way counts as inactive or inconclusive.

Assays:
[1] = biological target: Rap guanine nucleotide exchange factor 3 (Homo sapiens) (UniProt O95398); assay: Confirmatory qHTS for antagonist of cAMP-regulated guanine nucleotide exchange factor 3 (EPAC1) (AID 1645880); conditions: EPAC1 Rap1B-BODIPY-GDP exchange, fluorescence; activity, negative = inhibition: at 115 µM (top of the series); also: nearly all actives have a fitted effect of over 55% in size; also: potency is read from the fitted curve at half-maximal effect;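 as to activity, negative = inhibition: plate controls were DMSO only for no effect and full effect of the ATA control for full effect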
Summary of the method: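 Nucleotide exchange uses 100 nM EPAC1, 250 nM RAP1B-BODIPY-GDP and 50 uM GDP, with compounds in a concentration-titration series. After 5 min at room temperature, fluorescence (480 nm ex/540 nm em) is read every 5 min for 30 min. Data are normalized to control ATA and DMSO.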

[2] = biological target: Rap guanine nucleotide exchange factor 4 (Homo sapiens) (UniProt Q8WZA2); assay: Confirmatory qHTS for agonist of cAMP-regulated guanine nucleotide exchange factor 4 (EPAC2) (AID 1645884);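 also: nucleotide exchange releases bodipy-GDP from Rap1 and this lowers its fluorescence; nearly all actives have a fitted effect of over 65% in size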; also: potency is read from the fitted curve at half-maximal effect; as to activation: % is scaled to controls: 0 for no effect and ±100 for the full control effect
[3] = biological target: Rap guanine nucleotide exchange factor 4 (Homo sapiens) (UniProt Q8WZA2); assay: Confirmatory qHTS for antagonist of cAMP-regulated guanine nucleotide exchange factor 4 (EPAC2) (AID 1645885); also: nearly all actives have a fitted effect of over 25% in size; also: potency is read from the fitted curve at half-maximal effect; as to activity change, negative = inhibition: % is scaled to controls: 0 for no effect and ±100 for the full control effect
[4] = biological target: Rap guanine nucleotide exchange factor 3 (Homo sapiens) (UniProt O95398); assay: Counterscreen qHTS for antagonist of cAMP-regulated guanine nucleotide exchange factor 3 (EPAC1) (AID 1645888);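 also: fluorescence loss as bound BODIPY-GDP is released from Rap1B; % of control where 0% means no effect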
Summary of the method: (§1)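 Rap1B–BODIPY-GDP (250 nM) with 50 uM GDP; compounds pin-transferred to 9.74 nM–152 uM final (activator) or from 7.32 nM upwards (inhibitor). Fluorescence Ex/Em 480/540 nm read at 5 and 30 min, then after adding cAMP or buffer, at room temperature.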

[5] = biological target: Rap guanine nucleotide exchange factor 3 (Homo sapiens) (UniProt O95398); assay: Confirmatory qHTS for agonist of cAMP-regulated guanine nucleotide exchange factor 3 (EPAC1) (AID 1645881);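 also: EPAC1 catalysed release of BODIPY-GDP from Rap1B seen as fluorescence loss; 100% = effect of cAMP agonist control; nearly all actives have a fitted effect of over 75% in size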
[6] = biological target: Rap guanine nucleotide exchange factor 3 (Homo sapiens) (UniProt O95398); assay: Counterscreen qHTS for agonist of cAMP-regulated guanine nucleotide exchange factor 3 (EPAC1) (AID 1645889); also: % of control where 0% means no effect; nearly all actives have a fitted effect of over 40% in size
Summary of the method: as §1

Rap guanine nucleotide exchange factor 4 (Homo sapiens), sequence (Q8WZA2 whole entry, looked up): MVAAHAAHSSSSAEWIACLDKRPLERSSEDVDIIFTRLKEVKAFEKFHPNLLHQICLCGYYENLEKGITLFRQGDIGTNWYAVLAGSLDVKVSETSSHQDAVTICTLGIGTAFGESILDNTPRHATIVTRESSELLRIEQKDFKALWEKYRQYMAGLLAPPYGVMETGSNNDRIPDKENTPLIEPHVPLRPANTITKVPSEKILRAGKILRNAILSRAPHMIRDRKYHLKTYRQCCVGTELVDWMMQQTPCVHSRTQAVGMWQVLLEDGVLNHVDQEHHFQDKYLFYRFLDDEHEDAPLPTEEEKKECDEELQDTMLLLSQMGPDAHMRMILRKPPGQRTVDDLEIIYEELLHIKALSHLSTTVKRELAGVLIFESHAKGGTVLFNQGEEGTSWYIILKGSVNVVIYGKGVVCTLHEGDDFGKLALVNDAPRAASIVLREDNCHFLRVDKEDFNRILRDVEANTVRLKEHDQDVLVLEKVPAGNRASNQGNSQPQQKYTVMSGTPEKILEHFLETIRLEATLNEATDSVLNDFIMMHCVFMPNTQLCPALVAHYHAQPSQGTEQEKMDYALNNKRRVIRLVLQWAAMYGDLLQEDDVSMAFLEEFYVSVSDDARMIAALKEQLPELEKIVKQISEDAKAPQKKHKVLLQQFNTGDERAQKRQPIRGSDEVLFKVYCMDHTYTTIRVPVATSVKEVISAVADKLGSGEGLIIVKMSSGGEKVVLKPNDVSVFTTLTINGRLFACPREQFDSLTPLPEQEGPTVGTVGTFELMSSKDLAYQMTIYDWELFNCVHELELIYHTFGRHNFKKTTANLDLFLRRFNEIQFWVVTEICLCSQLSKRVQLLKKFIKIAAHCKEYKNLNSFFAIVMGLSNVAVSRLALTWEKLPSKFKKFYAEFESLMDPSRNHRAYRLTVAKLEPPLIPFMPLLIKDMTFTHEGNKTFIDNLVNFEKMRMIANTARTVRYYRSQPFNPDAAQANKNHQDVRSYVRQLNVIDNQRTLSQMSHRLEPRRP
Rap guanine nucleotide exchange factor 3 (Homo sapiens), sequence (O95398 whole entry, looked up): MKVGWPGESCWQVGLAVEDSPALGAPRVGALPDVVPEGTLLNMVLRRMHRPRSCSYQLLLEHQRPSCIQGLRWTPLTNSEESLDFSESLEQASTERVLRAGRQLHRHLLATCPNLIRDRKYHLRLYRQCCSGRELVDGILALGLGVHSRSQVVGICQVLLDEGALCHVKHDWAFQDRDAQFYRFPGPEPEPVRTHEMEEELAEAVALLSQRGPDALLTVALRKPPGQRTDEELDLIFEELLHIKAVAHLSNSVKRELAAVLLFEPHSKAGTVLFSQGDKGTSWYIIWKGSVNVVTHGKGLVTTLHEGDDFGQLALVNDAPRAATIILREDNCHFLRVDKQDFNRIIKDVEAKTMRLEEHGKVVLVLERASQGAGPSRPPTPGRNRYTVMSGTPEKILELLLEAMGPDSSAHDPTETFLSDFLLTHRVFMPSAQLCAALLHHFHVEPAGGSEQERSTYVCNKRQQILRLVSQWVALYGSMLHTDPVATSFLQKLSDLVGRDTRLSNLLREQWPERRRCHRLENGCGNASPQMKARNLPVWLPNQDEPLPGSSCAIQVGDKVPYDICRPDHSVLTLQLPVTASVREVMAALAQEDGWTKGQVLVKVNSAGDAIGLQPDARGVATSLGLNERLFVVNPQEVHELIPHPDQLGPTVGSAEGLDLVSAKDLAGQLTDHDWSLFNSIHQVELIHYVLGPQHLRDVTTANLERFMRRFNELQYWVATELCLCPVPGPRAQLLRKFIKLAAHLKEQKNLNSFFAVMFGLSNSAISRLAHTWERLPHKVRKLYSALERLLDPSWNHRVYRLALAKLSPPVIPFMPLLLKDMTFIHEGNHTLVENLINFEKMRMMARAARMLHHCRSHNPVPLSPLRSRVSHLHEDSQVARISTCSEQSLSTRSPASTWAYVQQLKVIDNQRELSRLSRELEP

O=C1/C(=C/C=C/c2ccccc2)Oc2c1ccc(O)c2CN1CCN(CCO)CC1
inactive: Potency [1] | activation [2] 17.5% [at 17.1 µM, percent relative to cAMP agonist control] | Potency [3] | activity change, negative = inhibition [4] 31.1% [at 30.8 µM]

COc1ccc(OC)c(NC(=S)N2c3ccccc3CC2C)c1 (stereo not drawn)
inactive: Potency [1] | activation [2] 12.4% [at 17.1 µM, percent relative to cAMP agonist control] | Potency [3]

CCOc1ccc2c(ccc(/C=C/c3cc(C)c4cccnc4c3O)[n+]2C)c1
active: Potency [1] 60.1 µM | Potency [2] 70.8 µM | Potency [3] 42.6 µM

CC(/C=C/c1ccc(N(C)C)cc1)=N\N=C1\NC(=O)CC(C(=O)Nc2ccccc2)S1 (stereo not drawn)
inactive: Potency [1] | activation [2] 10% [at 17.1 µM, percent relative to cAMP agonist control] | Potency [3] | activity change, negative = inhibition [4] -3.02% [at 30.8 µM]

CN(C)c1ccc(C(=O)/C=C/c2ccc(Br)cc2)cc1
active: Potency [2] 112 µM
inactive: Potency [1] | Potency [3] | Potency [4]

CCOC(=O)C1Oc2ccccc2C(c2ccc(C)cc2)=C1C(=O)OC (stereo not drawn)
inactive: Potency [1] | Potency [5] | Potency [6]

COC(=O)c1ccc2nc(-c3ccc(F)cc3)c(Cc3ccccc3)n2c1
inactive: Potency [1] | Potency [5] | activation [6] 19.8% [at 30.8 µM]

O=C(COc1cccc(OC(F)F)c1)Nc1ccc(SC(F)F)cc1
inactive: Potency [1] | activation [2] 9.08% [at 17.1 µM, percent relative to cAMP agonist control] | Potency [3] | activity change, negative = inhibition [4] 8.28% [at 30.8 µM]
